{"source": "PubChem BioAssay (NCATS)", "note": "Inconclusive results are not listed. A call without a number means that no potency is given here. Calls of active or inactive are those of the source. Calls follow the shape of the dose curve; as a rule, active = well fitted inhibition curve with a large enough effect; inconclusive = small, poorly fitted or top-dose-only effect; inactive = no such curve, though single readings can be large or run the other way. Potency is read from the fitted curve at half-maximal effect.", "data": [{"test_system": "Zika virus NS2B-NS3 protease (unlinked complex)", "assay": "Primary screen GU Rhodamine qHTS for Zika virus inhibitors: Unlinked NS2B-NS3 protease assay (AID 1347159); also: nearly all actives have a fitted effect of over 60% in size", "settings": "Recombinant ZIKV NS2B-NS3 protease, Rhodamine110 substrate fluorescence; series mostly up to 107 µM", "method_in_brief": "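Percent inhibition derives from the 15-min fluorescence change (ex 480, em 540 nm), normalized to no-enzyme and no-inhibitor wells. Reactions contained 25 nM NS2B-NS3 complex and 1.5 microM substrate in 10 mM Tris-HCl pH 8.0.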", "values": [{"smiles": "CC[C@H]1OC(=O)[C@](C)(F)C(=O)[C@H](C)[C@@H](O[C@@H]2O[C@H](C)C[C@H](N(C)C)[C@H]2O)[C@](C)(OC)C[C@@H](C)C(=O)[C@@H](C)[C@H]2N(CCCCn3cc(-c4cccc(N)c4)nn3)C(=O)O[C@]12C", "Potency": "inactive"}, {"smiles": "CS(=O)(=O)c1ccc([C@H](CC2CCCC2)C(=O)Nc2nccs2)cc1", "Potency": "inactive"}, {"smiles": "CC(C)C(N)C(=O)OCCOCn1cnc2c(=O)[nH]c(N)nc21", "note": "(stereo not given)", "Potency": "inactive"}, {"smiles": "COc1ccc(-c2cnc3ccc(NCc4ccc(S(N)(=O)=O)cc4)nn23)cc1OC", "Potency": "inactive"}, {"smiles": "Cn1cncc1C(N)(c1ccc(Cl)cc1)c1ccc2c(c1)c(-c1cccc(Cl)c1)cc(=O)n2C", "note": "(stereo not given)", "Potency": "inactive"}, {"smiles": "CNC(=O)c1ccccc1Nc1nc(Nc2ccc(N3CCNCC3)cc2)ncc1Cl", "Potency": "inactive"}, {"smiles": "COc1cc(O)cc(/C=C/c2ccc(O[C@@H]3O[C@H](CO)[C@@H](O)[C@H](O)[C@H]3O)cc2)c1", "Potency": "inactive"}, {"smiles": "C=C1C(=O)OC2CC3(C)C(CC12)C(C)=CC(O)C3OC(C)=O", "note": "(stereo not given)", "Potency": "25.1 µM (active)"}, {"smiles": "COc1cc(C)c(C(=O)O[C@H]2[C@@H](OC(C)=O)[C@H](n3ccc(=O)[nH]c3=O)O[C@@H]2CO)c(OC)c1", "Potency": "inactive"}, {"smiles": "C[C@H](C/C=C/C(C)(C)O)[C@H]1CC[C@@]2(C)[C@@H]3[C@@H](O[C@@H]4O[C@H](CO)[C@@H](O)[C@H](O)[C@H]4O)C=C4C(CC[C@H](O)C4(C)C)[C@]3(C=O)CC[C@]12C", "note": "(stereo not given in full)", "Potency": "inactive"}, {"smiles": "CC(C)CCC(=O)CC1c2ccccc2C(=O)N1c1ccc2ccc(Cl)nc2n1", "note": "(stereo not given)", "Potency": "inactive"}, {"smiles": "CC(C)(C)C(=O)CN1C(=O)[C@H](NC(=O)Nc2cccc(C(=O)O)c2)CN(C2CCCCC2)c2ccccc21", "Potency": "10 µM (active)"}, {"smiles": "Cc1[nH]c2ccccc2c1C1=C(NCCc2ccc(F)cc2)C(=O)N(C)C1=O", "Potency": "inactive"}, {"smiles": "C/C=C/C=C/C=C/C(=O)OC1C=C(C=O)C(O)(C(=O)O)C2(C)CCCC(C)(C)C12", "note": "(stereo not given)", "Potency": "8.91 µM (active)"}, {"smiles": "Cc1ccc(C(=O)N(CCCN)C(c2nc3cc(Cl)ccc3c(=O)n2Cc2ccccc2)C(C)C)cc1", "note": "(stereo not given)", "Potency": "inactive"}, {"smiles": "CC(=O)OCC1(O)CCC2C(COC3OC(CO)C(O)C(O)C3OC(=O)/C=C/c3ccc(O)cc3)=COC(OC(=O)CC(C)C)C21", "note": "(stereo not given)", "Potency": "inactive"}, {"smiles": "CC1(C)[C@@H](O)CC[C@]2(C)[C@H]3CC=C4[C@@H]5C[C@](C)(C(=O)O)CC[C@]5(C)CC[C@@]4(C)[C@]3(C)CC[C@@H]12", "Potency": "7.08 µM (active)"}, {"smiles": "O=C(O)CC1CCC(c2ccc(-c3ccc4nc(C(=O)NCc5ccc(OC(F)(F)F)cc5)cn4c3)cc2)CC1", "note": "(stereo not given)", "Potency": "2.51 µM (active)"}, {"smiles": "CCCC(=O)NCCc1csc(-c2ccc(Cl)cc2)n1", "Potency": "inactive"}, {"smiles": "CCC(C)/C=C(C)/C=C/c1cc2c(cn1)C(=O)C(C)(OC(C)=O)C(O)=C2Cl", "note": "(stereo not given)", "Potency": "10 µM (active)"}, {"smiles": "CCc1cc(CN2CC(C(=O)O)C2)sc1-c1noc(-c2ccc(Oc3ccccc3)cc2)n1", "Potency": "3.98 µM (active)"}, {"smiles": "O=C1NC(Cc2c[nH]c3ccccc23)C(=O)NC1Cc1c[nH]c2ccccc12", "note": "(stereo not given)", "Potency": "inactive"}, {"smiles": "COc1ccc(-n2[nH]c(=O)c3[nH]c4cc(Cl)ccc4c(=O)c3c2=O)c(C)c1", "Potency": "56.2 µM (active)"}, {"smiles": "OCC(CO[C@@H]1O[C@H](CO)[C@@H](O)[C@H](O)[C@H]1O)c1ccc2c(c1)OCO2", "note": "(stereo not given in full)", "Potency": "inactive"}, {"smiles": "C[C@H](Oc1ccc(S(C)(=O)=O)cc1C(=O)N1CCN(c2ncc(C(F)(F)F)cc2F)CC1)C(F)(F)F", "Potency": "inactive"}, {"smiles": "CC(C)CC(=O)OC1OC=C(CO[C@@H]2O[C@H](CO)[C@@H](O)[C@H](O)[C@H]2O)C2CC(O)C(O)(CO)C12", "note": "(stereo not given in full)", "Potency": "inactive"}, {"smiles": "CC(O)c1cc(C(=O)N[C@@H](C)Cn2ccc(-c3ccc(C#N)c(Cl)c3)n2)n[nH]1", "note": "(stereo not given in full)", "Potency": "inactive"}, {"smiles": "CCNC(=O)C1OC(n2cnc3c(N)nc(NCCc4ccc(CCC(=O)O)cc4)nc32)C(O)C1O", "note": "(stereo not given)", "Potency": "inactive"}, {"smiles": "C[C@@H]1CCN(C(=O)N2CCCC2)C[C@@H]1N(C)c1ncnc2[nH]ccc12", "Potency": "inactive"}, {"smiles": "CC/C=C\\CC1C(=O)C=CC1(CCCCCCCC(=O)O)OC(C)=O", "note": "(stereo not given)", "Potency": "7.08 µM (active)"}, {"smiles": "Cc1ccc(NC(=O)Nc2cc(C(F)(F)F)ccc2F)cc1Nc1ccc2c(c1)NC(=O)/C2=C\\c1ccc[nH]1", "Potency": "39.8 µM (active)"}, {"smiles": "CC1CCC23COC(=O)C2=CC(O)CC3C1(C)CCC1=CC(O)OC1=O", "note": "(stereo not given)", "Potency": "8.91 µM (active)"}, {"smiles": "C=C[C@]1(C)C=C2CCC3C(C)(CCC[C@@]3(C)C(=O)O)C2CC1", "note": "(stereo not given in full)", "Potency": "12.6 µM (active)"}, {"smiles": "COc1cc2c3c(cc4ccccc4c3c1O)NC2=O", "Potency": "22.4 µM (active)"}, {"smiles": "Cc1ccc(F)cc1C(=O)Nc1ccc(C(=O)N2Cc3cccn3Cc3ccccc32)c(Cl)c1", "Potency": "inactive"}, {"smiles": "C=C(C(=O)OC)C1C(O)CC2(C)C(=O)CCC(O)(CO)C2C1O", "note": "(stereo not given)", "Potency": "inactive"}, {"smiles": "CC1(C)CC[C@]2(C(=O)O[C@@H]3O[C@H](CO)[C@@H](O)[C@H](O)[C@H]3O)CC[C@]3(C)C(=CCC4[C@@]5(C)C[C@@H](O)[C@H](O)[C@@](C)(CO)C5CC[C@]43C)C2[C@@H]1O", "note": "(stereo not given in full)", "Potency": "10 µM (active)"}, {"smiles": "N#Cc1ccc(C(=O)N2CCC3(CC2)N=C(N)c2c(F)ccc(F)c2N3)cn1", "Potency": "inactive"}, {"smiles": "C/C(=C\\C=C\\C(C)C1CCC2(C)C3CCC4C(C)(C)C(=O)CCC45CC35CCC12C)C(=O)O", "note": "(stereo not given)", "Potency": "4.47 µM (active)"}, {"smiles": "CC1=C(C(=O)O[C@@H]2O[C@H](COC3OCC(O)C(O)C3O)[C@@H](O)[C@H](O)[C@H]2O)C(C)(C)CCC1", "note": "(stereo not given in full)", "Potency": "inactive"}]}]}
